# Only a selection was taken, and hits are over-represented in it overall.
# ID4 binder = binders of human ID4 protein | small molecule microarray, Flag-ID4 binding, fluorescence F/B | calls only | hit rate 1.2% among 31,000 | AID 624137; call rule not given here;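 note: a binder raises fluorescence above local background on the spot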
# Target sequence (P47928 whole entry, looked up): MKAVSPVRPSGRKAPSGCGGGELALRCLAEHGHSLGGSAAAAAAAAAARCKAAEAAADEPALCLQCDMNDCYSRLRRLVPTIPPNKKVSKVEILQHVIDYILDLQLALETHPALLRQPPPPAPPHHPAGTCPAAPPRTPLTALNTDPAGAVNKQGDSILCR
# STK33 inh = human STK33 kinase inhibition; ADP-Glo luminescence, MBP substrate; inhibition, % at 12.5 µM; hit rate 0.44% among 27,000; AID 2322; in the data active = inhibition above about 20%
# Active calls of the source: *; i = inactive; . = not tested or not shown; + = active, no number.
SMILES,ID4 binder,STK33 inh
C[C@@H]1CN([C@H](C)CO)C(=O)c2cc(NS(=O)(=O)c3cn(C)cn3)ccc2O[C@H]1CN(C)Cc1ccccc1,i,.
CN1CCc2cccc3c2[C@H]1Cc1ccc(O)c(O)c1-3,i,24*
COc1ccc(NC(=O)N(C)C[C@H]2OCCCC[C@@H](C)Oc3ccc(NC(=O)CCCN(C)C)cc3C(=O)N([C@H](C)CO)C[C@@H]2C)cc1,.,-2
C[C@@H]1CN([C@@H](C)CO)C(=O)Cc2cc(N(C)C)ccc2O[C@@H]1CN(C)Cc1ccncc1,i,3
O=c1c(O)c(-c2cc(O)c(O)c(O)c2)oc2cc(O)cc(O)c12,i,36*
C[C@H](CO)N1C[C@H](C)[C@H](CN(C)C(=O)Nc2cccc3ccccc23)Oc2ccc(N(C)C)cc2CC1=O,i,2
COC(=O)CCCCCCC(=O)Nc1ccc(C2OC(CN(C)Cc3ccccc3)CC(c3ccccc3)O2)cc1 (stereo not given),i,.
CN(Cc1ccccc1)CC1CC(c2ccccc2)OC(c2ccc(NC(=O)CCCCCCC(=O)O)cc2)O1 (stereo not given),+,.
C[C@H](CO)N1C[C@H](C)[C@H](CN(C)C(=O)Nc2cccc3ccccc23)Oc2c(NC(=O)NC3CCCCC3)cccc2C1=O,i,.
Cc1ccc(-c2nc3ccccc3s2)cc1NC(=O)COc1cccc(C)c1C,i,3
COc1ccc(CC(=O)Nc2ccc(NC(=O)c3ccco3)cc2)cc1OC,i,5
O=C(O)C1C2C=CC(O2)C1C(=O)Nc1ccc(S(=O)(=O)N2CCc3ccccc32)cc1 (stereo not given),+,-2
COC(=O)Nc1sc2c(c1C(=O)NCc1ccco1)CCC2,i,3
C[C@H](CO)N1C[C@H](C)[C@@H](CN(C)C(=O)Nc2cccc3ccccc23)Oc2c(NC(=O)c3ccncc3)cccc2C1=O,i,.
CC(C)NC(=O)N(C)C[C@H]1OCCCC[C@@H](C)Oc2ccc(NC(=O)Nc3ccc(C(F)(F)F)cc3)cc2C(=O)N([C@@H](C)CO)C[C@H]1C,i,.
Cc1cccc2c(C(=O)NCCc3ccc(S(N)(=O)=O)cc3)cc(-c3ccccc3Cl)nc12,i,3
C[C@@H]1CN([C@@H](C)CO)C(=O)c2cc(NC(=O)C3CCCCC3)ccc2O[C@H]1CN(C)CC1CCCCC1,.,0
COc1ccccc1OCC(=O)Nc1cc(-c2nc3ccccc3[nH]2)ccc1C,+,3
Cc1ccnc(SCC(=O)Nc2oc(-c3ccccc3)c(-c3ccccc3)c2C#N)n1,i,-6
C[C@H]1CCCCO[C@@H](CN(C)C(=O)Nc2ccccc2)[C@@H](C)CN([C@@H](C)CO)C(=O)c2cc(NC(=O)c3ccncc3)ccc2O1,+,.
C[C@@H]1O[C@@H](O[C@H]2[C@H](OC(=O)[C@]34CCC(C)(C)C[C@H]3C3=CCC5[C@@]6(C)C[C@H](O)[C@H](O[C@@H]7O[C@H](C(=O)O)[C@@H](O)[C@H](O)[C@H]7O)[C@@](C)(CO)C6[C@H](O)C[C@@]5(C)[C@]3(C)C[C@H]4O)O[C@@H](CO)[C@@H]2O)[C@H](O)[C@H](O)[C@H]1O[C@@H]1OC[C@@H](O)[C@H](O[C@H]2OC[C@](O)(CO)[C@H]2O)[C@H]1O (stereo not given in full),i,-4
C[C@@H]1CC(=O)c2c(ccc3c2C(=O)c2cccc(O)c2C3=O)C1,i,9
O=S(=O)(c1ccc(Cl)cc1)N1CCc2ccccc21,.,2
CN1CCN(S(=O)(=O)c2ccc(Sc3nc4ccccc4[nH]3)c3nsnc23)CC1,+,-2
O=S(=O)(c1cccc2cnccc12)N1CCNCC1,i,.
SMILES,ID4 binder,STK33 inh
C[C@H]1CN([C@@H](C)CO)C(=O)CCCn2nncc2CO[C@@H]1CN(C)S(C)(=O)=O,.,8
Cc1ccc(S(=O)(=O)Nc2c(C)[nH]c(=O)[nH]c2=O)cc1C,+,0
C[C@H](CO)N1C[C@H](C)[C@H](CN(C)Cc2cccc(C(=O)O)c2)Oc2cc(C3=CCCC3)ccc2S1(=O)=O,i,.
O=C(NCc1cccnc1)c1cccc(NC(=O)c2ccco2)c1,+,-1
C[C@@H]1CN([C@H](C)CO)C(=O)Cc2cc(NC(=O)Cc3cn(C)c4ccccc34)ccc2O[C@@H]1CN(C)C(=O)Nc1ccc(F)cc1,.,1
C[C@H](CO)N1C[C@H](C)[C@@H](CN(C)Cc2ccc(Oc3ccccc3)cc2)OCc2cnnn2CCCC1=O,i,0
O=C1N[C@@H](Cc2ccccc2)C(=O)N2[C@@H]1C[C@@H](C(=O)NCc1ccc(F)cc1)[C@H]2c1ccc(O)cc1,+,-9
Cc1ccc(NS(=O)(=O)c2cccc(C(=O)Nc3ccccc3C(=O)O)c2)cc1,+,-2
C[C@H](CO)N1C[C@H](C)[C@@H](CN(C)C(=O)Nc2cccc3ccccc23)Oc2ccc(NC(=O)CCCN(C)C)cc2C1=O,+,.
COc1ccc(NC(=O)NCc2ccc(C(=O)O)cc2)c(OC)c1,+,-1
Cc1ccc(S(=O)(=O)N2CCCC(C(=O)Nc3ccc4c(c3)OCCO4)C2)cc1 (stereo not given),i,3
C[C@H]1CN([C@@H](C)CO)C(=O)c2cc(NC(=O)Cc3cn(C)c4ccccc34)ccc2O[C@@H]1CN(C)C(=O)NC1CCCCC1,i,-1
O=C1O[C@H](c2ccccc2)[C@H](c2ccccc2)N2[C@H]1[C@@H](C(=O)N1CCN(c3ncccn3)CC1)[C@]1(C(=O)Nc3ccc(C#CC4(O)CCCCCC4)cc31)[C@H]2c1ccccc1OCCO,.,9
Cc1ccc(-c2nnc(N3CCN(C(=O)CSc4nc(C)cc(C)n4)CC3)c3ccccc23)cc1,+,1
C[C@H]1CN([C@@H](C)CO)C(=O)CCCn2cc(nn2)CO[C@@H]1CN(C)CC1CCCCC1,+,0
O=C(O)c1ccc(NS(=O)(=O)c2cccc(C(=O)Nc3ccccc3)c2)cc1,i,2
CN(C)CCCCCCNC(=O)[C@@H]1C[C@@H]2C(=O)N3CCC[C@H]3C(=O)N2[C@@H]1c1ccc(O)cc1,+,2
C[C@H]1CN([C@@H](C)CO)C(=O)c2cc(C#Cc3ccccc3)cnc2O[C@@H]1CN(C)C(=O)c1ccccc1,i,.
CCN(CC)CCCC(C)Nc1c2ccc(Cl)cc2nc2ccc(OC)cc12 (stereo not given),.,33*
O=C(CC1(O)C(=O)N(Cc2ccccc2)c2ccccc21)c1cc2ccccc2oc1=O (stereo not given),i,4
O=c1[nH]c2ccccc2c(=O)n1CCCO,i,16
O=C(O)COc1c(-c2ccccc2)oc2ccccc2c1=O,i,3
C[C@@H]1CCCCO[C@H](CN(C)C(=O)Cc2ccccc2)[C@H](C)CN([C@@H](C)CO)C(=O)c2cc(NC(=O)c3ccncc3)ccc2O1,i,.
OCC1(CO)COC(COc2ccccc2)=N1,+,.
COC(=O)[C@H]1[C@@H]2COc3ccccc3[C@H]2N[C@H]1C(=O)OC,.,-3

# Bioassay records from PubChem BioAssay.
